For six compounds, outcome and AC50 results are on record in PubChem BioAssay (EPA / NIEHS).

Broadly, the AC50 is the midpoint of the concentration-response curve, whichever way the signal moves.

Results filed as inconclusive are left out. Calls of active or inactive are those of the source. The calls were made as follows, unless noted: active = hit-call score of the fitted dose curve at least 0.9, where 1 is the maximum; inactive = score below 0.9.

Test [1] in a line: ATG_CRE_CIS: Attagene CIS-FACTORIAL HepG2 Assay for human cAMP Responsive Element (CRE) binding protein 3 (AID 2282926). The note with it: HepG2 CRE cis-reporter, Attagene multiplexed mRNA; actives raise or lower the signal. The method, boiled down: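 Transfected HepG2 were treated for 24 hours, then RNA was extracted and reporter cDNA amplified with sequence-specific primers. Labelled fragments were separated by capillary electrophoresis, and the CRE signal was fitted bidirectionally with DMSO as baseline.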

A short description of test [2]: ATG_AP_1_CIS: Attagene CIS-FACTORIAL HepG2 Assay for human Activator Protein 1 (AP-1) (AID 2282931). The note with it: HepG2 Attagene cis-factorial AP-1 reporter mRNA; actives raise or lower the signal. The method, boiled down:
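HepG2 cells transiently transfected with cis-element-driven multiplex reporter units; 24 h compound exposure. Reporter mRNA quantified by RT-PCR, FAM-labelled fragments resolved by capillary electrophoresis; bidirectional fit versus DMSO baseline.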

A short description of test [3]: ATG_ISRE_CIS: Attagene CIS-FACTORIAL HepG2 Assay for human Interferon Regulatory Factor 1 (IRF1) binding to an Interferon-Stimulated Response Element (ISRE) (AID 2282948). The following applies: HepG2 ISRE cis-reporter (Attagene), mRNA transcription readout; actives raise or lower the signal. In short, it runs like this: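 Cell-based cis-reporter assay; HepG2; 24 h exposure; reporter mRNA by RT-PCR plus capillary electrophoresis fluorescence; activity in either direction scored relative to DMSO.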

Test [4] can be described thus: ATG_M_32_CIS: Attagene CIS-FACTORIAL HepG2 Assay for M32 Transcription Factor (Internal Marker) (AID 2282949).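 Also: background control marker of the multiplexed CIS panel rather than a real target.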 The following applies: HepG2 Attagene cis-factorial M32 reporter, mRNA; actives raise or lower the signal. The method, boiled down:
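Following 24 h chemical exposure of HepG2 cells transiently expressing cis-promoter reporter constructs, reporter transcript levels were determined by RT-PCR with fluorescent labelling and capillary electrophoresis, then fitted bidirectionally against DMSO.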

Test [5] is described as follows: ATG_MRE_CIS: Attagene CIS-FACTORIAL HepG2 Assay for human Metal Responsive Element (MRE) (AID 2282954). The following applies: HepG2 MRE cis-reporter transcription, Attagene multiplex; actives raise or lower the signal. The method, boiled down:
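HepG2 cells transiently transfected with multiple cis-element reporter units measure endogenous MTF1-driven transcription. After 24 h compound exposure, reporter mRNA is quantified by RT-PCR with 6-FAM labelling, HpaI digestion and capillary electrophoresis; bidirectional fits versus DMSO.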

Test [6] has as its target Paired box protein Pax-6 (Homo sapiens) (UniProt P26367). Put plainly: ATG_Pax6_CIS: Attagene CIS-FACTORIAL HepG2 Assay for human Paired Box 6 (PAX6) (AID 2282956). The note with it: HepG2 CIS-FACTORIAL PAX6 reporter transcription, RNA readout; actives raise or lower the signal. In short, it runs like this:
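Multiplexed cis-reporter HepG2 system; 24 h treatment; reporter mRNA read by RT-PCR/CE fluorescence; bidirectional fit vs DMSO.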

The nature of test [7]: ATG_PXRE_CIS: Attagene CIS-FACTORIAL HepG2 Assay for human Pregnane X Receptor Element (PXRE) (AID 2282957). The following applies: HepG2 Attagene CIS-FACTORIAL PXRE reporter, mRNA; actives raise or lower the signal. The method, boiled down: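 Multiplexed cis-reporter assay in transiently transfected human HepG2 cells; 24 h chemical exposure. Reporter transcripts quantified by RT-PCR with fluorescent labeling and capillary electrophoresis.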

For test [8], the target named is Transcription factor Sp1 (Homo sapiens) (UniProt P08047). Description: ATG_Sp1_CIS: Attagene CIS-FACTORIAL HepG2 Assay for human Specificity Protein 1 (Sp1) (AID 2282961). The note with it: HepG2 Sp1 cis-reporter transcription, actives raise or lower the signal. The method, boiled down: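 HepG2 cells transiently transfected with multiple reporter transcription units driven by cis-regulatory elements; Sp1-responsive reporter mRNA measured 24 h after dosing by RT-PCR and capillary electrophoresis fluorescence, fitted bidirectionally against DMSO baseline.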
Sequence of Transcription factor Sp1 (Homo sapiens) (P08047 whole entry, looked up): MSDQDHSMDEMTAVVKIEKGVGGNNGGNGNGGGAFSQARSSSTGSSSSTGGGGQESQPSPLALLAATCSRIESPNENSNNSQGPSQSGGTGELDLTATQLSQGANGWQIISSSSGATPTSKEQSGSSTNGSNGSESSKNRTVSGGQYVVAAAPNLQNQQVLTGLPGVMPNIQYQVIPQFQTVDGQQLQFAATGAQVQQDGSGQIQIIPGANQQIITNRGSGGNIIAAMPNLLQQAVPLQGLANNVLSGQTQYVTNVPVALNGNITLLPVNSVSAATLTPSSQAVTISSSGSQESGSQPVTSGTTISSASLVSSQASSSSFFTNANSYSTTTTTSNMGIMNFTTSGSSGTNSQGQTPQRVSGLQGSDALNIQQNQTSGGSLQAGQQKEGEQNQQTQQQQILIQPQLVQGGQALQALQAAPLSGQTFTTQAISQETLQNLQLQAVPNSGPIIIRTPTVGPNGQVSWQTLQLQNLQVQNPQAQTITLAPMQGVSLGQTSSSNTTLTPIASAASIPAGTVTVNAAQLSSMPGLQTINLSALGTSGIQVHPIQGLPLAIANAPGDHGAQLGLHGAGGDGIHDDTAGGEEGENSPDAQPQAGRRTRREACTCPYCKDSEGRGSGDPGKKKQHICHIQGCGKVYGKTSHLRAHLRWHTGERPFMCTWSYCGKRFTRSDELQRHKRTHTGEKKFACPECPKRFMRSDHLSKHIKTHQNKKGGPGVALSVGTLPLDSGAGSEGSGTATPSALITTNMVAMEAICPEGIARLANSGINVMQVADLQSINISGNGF

Test [9] has as its target Signal transducer and activator of transcription 3 (Homo sapiens) (UniProt P40763). Put plainly: ATG_STAT3_CIS: Attagene CIS-FACTORIAL HepG2 Assay for human Signal Transducer and Activator of Transcription 3 (STAT3) (AID 2282963). The note with it: HepG2, Attagene cis-factorial STAT3 reporter transcription; actives raise or lower the signal. In short, it runs like this:
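HepG2 cells transiently transfected with cis-element-driven multiple reporter transcription units; after 24 h chemical exposure, reporter mRNA measured by RT-PCR, 6-FAM primer-extension labelling, HpaI digestion and capillary electrophoresis. Bidirectional fitting versus DMSO baseline.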

Test [10] is described as follows: ATG_TA_CIS: Attagene CIS-FACTORIAL HepG2 Assay for human TA Basal Promoter (AID 2282964). The following applies: HepG2 Attagene CIS-factorial TA basal promoter reporter; actives raise or lower the signal. In short, it runs like this:
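Fluorescence from labelled RT-PCR reporter fragments, separated by capillary electrophoresis, gives the signal. Cells: HepG2 transiently carrying multiple reporter units, 24 h chemical dosing. Gain or loss relative to DMSO.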

The nature of test [11]: ATG_TCF_b_cat_CIS: Attagene CIS-FACTORIAL HepG2 Assay for human T-Cell-Factor with beta-catenin (TCF/b-cat) (AID 2282965). The following applies: HepG2 TCF/beta-catenin cis-reporter transcription, actives raise or lower the signal. In short, it runs like this:
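Using capillary electrophoresis as the read-out, labelled reporter cDNA fragments from transiently transfected HepG2 were sized and quantified. Exposure lasted 24 hours; activity in either direction was referenced to DMSO.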

Test [12] in a line: ATG_TGFb_CIS: Attagene CIS-FACTORIAL HepG2 Assay for human Transforming Growth Factor (TGF) (AID 2282967). The note with it: HepG2 Attagene CIS TGFb reporter, mRNA transcription; actives raise or lower the signal. The method, boiled down: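 Bidirectional fitting relative to DMSO gave the endpoint. Underlying data: reporter mRNA from HepG2 cells carrying transiently transfected cis-regulated reporter constructs, harvested 24 h after dosing and analyzed by RT-PCR and capillary electrophoresis.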

Test [13] deals with X-box-binding protein 1 (Homo sapiens) (UniProt P17861). Description: ATG_Xbp1_CIS: Attagene CIS-FACTORIAL HepG2 Assay for human X-box Binding Protein 1 (XBP1) (AID 2282972). The note with it: HepG2 XBP1 cis-element reporter, Attagene multiplex; actives raise or lower the signal. In short, it runs like this: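 Fluorescence-labelled cDNA fragments from reporter transcripts, separated by capillary electrophoresis, give the signal. Source: HepG2 cells transfected with promoter-driven reporter units, harvested 24 h post-dose. DMSO served as reference for bidirectional curve fitting.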
Sequence of X-box-binding protein 1 (Homo sapiens) (P17861 whole entry, looked up, the tested form may be a part): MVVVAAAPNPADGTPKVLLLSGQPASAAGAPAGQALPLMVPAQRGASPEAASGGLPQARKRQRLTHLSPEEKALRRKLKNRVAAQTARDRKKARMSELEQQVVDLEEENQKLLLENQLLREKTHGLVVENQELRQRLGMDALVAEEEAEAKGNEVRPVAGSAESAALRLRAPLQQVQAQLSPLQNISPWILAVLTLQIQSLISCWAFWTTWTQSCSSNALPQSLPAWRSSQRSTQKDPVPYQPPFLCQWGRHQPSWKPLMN

In test [14] the target is Transcriptional activator Myb (Homo sapiens) (UniProt P10242). Put plainly: ATG_Myb_CIS: Attagene CIS-FACTORIAL HepG2 Assay for human Myeloblastosis (Myb) Proto-Oncogene Transcription Factor (AID 2282986). The note with it: HepG2 Attagene CIS-FACTORIAL Myb reporter transcription; actives raise or lower the signal. The method, boiled down: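 HepG2 cells were transiently transfected with cis-regulated multiple reporter transcription units reflecting endogenous Myb activity, then exposed to compound for 24 hours. Reporter mRNA was measured by RT-PCR with capillary electrophoresis; bidirectional fitting versus DMSO baseline.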
Sequence of Transcriptional activator Myb (Homo sapiens) (P10242 whole entry, looked up): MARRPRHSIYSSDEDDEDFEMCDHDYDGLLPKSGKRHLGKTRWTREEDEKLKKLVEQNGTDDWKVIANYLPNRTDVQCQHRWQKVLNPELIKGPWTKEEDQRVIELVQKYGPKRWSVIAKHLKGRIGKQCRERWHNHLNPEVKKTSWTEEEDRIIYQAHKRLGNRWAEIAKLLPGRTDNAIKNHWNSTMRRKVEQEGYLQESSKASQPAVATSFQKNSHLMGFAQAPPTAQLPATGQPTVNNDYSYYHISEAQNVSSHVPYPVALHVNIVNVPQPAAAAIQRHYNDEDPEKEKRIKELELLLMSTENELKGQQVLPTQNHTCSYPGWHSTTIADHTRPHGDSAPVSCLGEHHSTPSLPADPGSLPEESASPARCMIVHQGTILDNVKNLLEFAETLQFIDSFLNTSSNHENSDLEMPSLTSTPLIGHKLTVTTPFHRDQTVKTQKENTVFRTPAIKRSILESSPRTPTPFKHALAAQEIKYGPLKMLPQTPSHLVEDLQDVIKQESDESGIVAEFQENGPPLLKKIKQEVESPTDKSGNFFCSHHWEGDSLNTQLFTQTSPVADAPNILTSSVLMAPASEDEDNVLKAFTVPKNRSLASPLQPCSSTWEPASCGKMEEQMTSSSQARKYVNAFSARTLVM

Test [15] concerns the target Myc proto-oncogene protein (Homo sapiens) (UniProt P01106). Description: ATG_Myc_CIS: Attagene CIS-FACTORIAL HepG2 Assay for human Myelocytomatosis (Myc) Proto-Oncogene Transcription Factor (AID 2282990). The following applies: HepG2, Attagene cis-reporter transcription factor activity; actives raise or lower the signal. In short, it runs like this: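 Multiplexed cis-reporter transcription in HepG2 cells after 24 h chemical treatment. Reporter mRNA measured by RT-PCR and capillary electrophoresis fluorescence; activity fitted bidirectionally against DMSO control.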

The nature of test [16]: ATG_Oct_MLP_CIS: Attagene CIS-FACTORIAL HepG2 Assay for human Octamer-Binding Transcription Factor (Oct) (AID 2282993). The note with it: HepG2 Attagene cis-factorial Oct reporter, mRNA; actives raise or lower the signal. The method, boiled down:
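HepG2, transient MRTU transfection, cis promoter elements; 24 h dosing; RT-PCR/CE fluorescence read-out of reporter mRNA; fit both directions vs DMSO.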

Test [17] can be described thus: ACEA_ER_AUC_viability: ACEA Biosciences xCELLigence Real-Time Cell Analysis on Estrogen Receptor Agonism for Viability (AID 2283782; active = hit-call score of the fitted dose curve at least 0.9, where 1 is the maximum;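 also: continuous compound exposure with impedance area under curve over 80 h; hit means loss of impedance signal meaning reduced cell growth or viability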). The method, boiled down: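 T-47D human breast cells in phenol red-free RPMI1640 with 10% charcoal-stripped FBS were dosed with an 8-point 1:4 dilution series from 100 uM top final concentration, in duplicate. Impedance-based growth was followed for 80 h; AUC analysed versus DMSO.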

Test [18] can be described thus: CCTE_Harrill_HTTr_Viability_MCF7: CCTE's 6-hour Cell Viability Assessment for the High-Throughput Transcriptomics (HTTr) Platform, in MCF-7 cells cultured in DMEM + 10% fetal bovine serum, Harrill Lab (AID 2284010). In short, it runs like this:
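Viability measured through PI dye exclusion by high-content imaging at 6 h post-dosing.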

Test [19] is described as follows: CCTE_Harrill_HTTr_Apoptosis_MCF7: CCTE's 6-hour Apoptosis Assessment for the High-Throughput Transcriptomics (HTTr) Platform, in MCF-7 cells cultured in DMEM + 10% fetal bovine serum, Harrill Lab (AID 2284011). The method, boiled down: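 Apoptosis in MCF-7 cells grown in DMEM with 10% fetal bovine serum was scored after a six hour exposure by high content imaging of caspase-3/7 activation (CellEvent Caspase 3/7 Green), with DMSO serving as negative control and baseline.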

Test [20] deals with bovine Estrogen Receptor (ER), ESR1 (gene 407238) (UniProt P49884). Description: NVS_NR_bER: NovaScreen (NVS) Nuclear Receptor Binding Assay for bovine Estrogen Receptor (ER) (AID 2283345; active = hit-call score of the fitted dose curve at least 0.9, where 1 is the maximum;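 also: actives lower the bound radioligand count which means they displace the ER ligand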). In short, it runs like this:
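Displacement of a radioligand from estrogen receptor in bovine uterine membrane preparations; scintillation signal taken at 18 hours, DMSO as baseline. Single-concentration duplicates (25 uM) preceded concentration-response follow-up of actives.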

Sequence of Myc proto-oncogene protein (Homo sapiens) (P01106 whole entry, looked up): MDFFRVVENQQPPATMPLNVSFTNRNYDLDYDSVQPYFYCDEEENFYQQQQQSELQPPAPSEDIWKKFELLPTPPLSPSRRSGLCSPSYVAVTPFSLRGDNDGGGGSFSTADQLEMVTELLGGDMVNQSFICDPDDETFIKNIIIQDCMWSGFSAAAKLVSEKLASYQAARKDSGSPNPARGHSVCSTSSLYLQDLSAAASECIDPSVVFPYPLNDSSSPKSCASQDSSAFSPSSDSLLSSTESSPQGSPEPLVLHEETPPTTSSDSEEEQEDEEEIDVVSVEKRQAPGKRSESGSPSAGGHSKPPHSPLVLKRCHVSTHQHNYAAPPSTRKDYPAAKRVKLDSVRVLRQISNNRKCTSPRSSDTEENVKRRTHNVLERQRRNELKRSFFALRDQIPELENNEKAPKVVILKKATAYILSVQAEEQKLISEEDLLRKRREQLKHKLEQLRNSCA
Sequence of Signal transducer and activator of transcription 3 (Homo sapiens) (P40763 whole entry, looked up): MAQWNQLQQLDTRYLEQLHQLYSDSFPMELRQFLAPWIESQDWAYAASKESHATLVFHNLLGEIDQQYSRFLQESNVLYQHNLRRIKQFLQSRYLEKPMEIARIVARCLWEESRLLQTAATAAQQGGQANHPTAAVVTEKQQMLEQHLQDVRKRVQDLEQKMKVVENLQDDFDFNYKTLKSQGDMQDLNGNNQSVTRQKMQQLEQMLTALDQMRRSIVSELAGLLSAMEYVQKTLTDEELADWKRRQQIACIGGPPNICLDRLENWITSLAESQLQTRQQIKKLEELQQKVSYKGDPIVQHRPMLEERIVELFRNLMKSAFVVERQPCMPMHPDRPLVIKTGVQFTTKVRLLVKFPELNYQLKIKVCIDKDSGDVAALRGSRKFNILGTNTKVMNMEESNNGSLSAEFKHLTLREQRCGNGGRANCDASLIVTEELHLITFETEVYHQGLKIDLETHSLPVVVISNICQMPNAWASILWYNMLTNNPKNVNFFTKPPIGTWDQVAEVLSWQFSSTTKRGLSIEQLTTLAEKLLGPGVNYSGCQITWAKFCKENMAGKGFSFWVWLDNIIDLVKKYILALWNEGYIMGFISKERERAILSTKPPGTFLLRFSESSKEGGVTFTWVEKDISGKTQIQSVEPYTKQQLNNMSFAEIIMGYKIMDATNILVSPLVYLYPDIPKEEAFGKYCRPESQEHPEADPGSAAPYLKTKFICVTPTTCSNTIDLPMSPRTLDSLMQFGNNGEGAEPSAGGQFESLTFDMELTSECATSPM
Sequence of Paired box protein Pax-6 (Homo sapiens) (P26367 whole entry, looked up): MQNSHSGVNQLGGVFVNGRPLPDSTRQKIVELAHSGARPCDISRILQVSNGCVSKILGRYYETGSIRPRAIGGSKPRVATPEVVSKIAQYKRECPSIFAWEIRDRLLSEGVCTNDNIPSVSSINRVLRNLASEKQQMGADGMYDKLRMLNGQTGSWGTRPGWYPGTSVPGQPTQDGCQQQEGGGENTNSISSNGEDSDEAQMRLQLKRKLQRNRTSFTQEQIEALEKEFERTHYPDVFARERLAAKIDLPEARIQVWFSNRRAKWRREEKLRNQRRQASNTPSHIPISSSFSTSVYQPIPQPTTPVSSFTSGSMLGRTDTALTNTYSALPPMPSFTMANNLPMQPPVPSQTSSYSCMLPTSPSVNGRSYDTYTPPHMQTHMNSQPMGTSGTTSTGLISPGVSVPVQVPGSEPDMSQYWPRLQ
Sequence of bovine Estrogen Receptor (ER), ESR1 (gene 407238) (P49884 whole entry, looked up): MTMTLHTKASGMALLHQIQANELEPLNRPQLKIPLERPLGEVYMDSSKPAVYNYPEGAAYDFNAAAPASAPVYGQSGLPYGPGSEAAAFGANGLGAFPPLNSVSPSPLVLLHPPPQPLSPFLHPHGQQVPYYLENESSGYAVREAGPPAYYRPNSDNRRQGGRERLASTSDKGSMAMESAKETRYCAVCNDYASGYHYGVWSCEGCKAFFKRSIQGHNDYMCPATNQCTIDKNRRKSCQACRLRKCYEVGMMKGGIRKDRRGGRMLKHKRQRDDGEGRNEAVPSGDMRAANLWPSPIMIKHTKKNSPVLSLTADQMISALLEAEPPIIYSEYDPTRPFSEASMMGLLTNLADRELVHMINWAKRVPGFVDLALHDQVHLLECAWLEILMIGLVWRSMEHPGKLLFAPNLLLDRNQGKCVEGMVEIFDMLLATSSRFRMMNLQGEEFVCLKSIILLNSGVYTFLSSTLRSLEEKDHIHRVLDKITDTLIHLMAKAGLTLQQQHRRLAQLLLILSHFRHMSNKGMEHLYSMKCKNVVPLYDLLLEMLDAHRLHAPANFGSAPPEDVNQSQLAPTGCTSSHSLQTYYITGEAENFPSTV

`CCCCCCOC(=O)CCCCCCCC(=O)OCCCCCC`: the compound was called inactive in test [1], in test [2], in [3], in test [4], in test [5] and in test [6]. In addition, the compound was called inactive in test [8], in test [9], in test [10], in test [11], in test [12] and in test [13]. In addition, the result in [14], in test [15] and in [16] was inactive. Moreover, the AC50 is 71.6 µM (active) in [7] and 50 µM (active) in test [17].

Regarding `COc1cccc(OC)c1C(=O)O`, the result in [1], in test [2], in test [3], in [4], in test [5] and in [6] was inactive. Moreover, the outcome in test [7], in [8], in test [9], in [10], in [11] and in test [12] was inactive. The outcome in test [13], in test [14], in test [15], in test [16] and in [17] was inactive.

As to `CCO[Si](OCC)(OCC)c1ccccc1`, the outcome in test [1], in test [2], in test [3], in [4], in test [5] and in test [6] was inactive. In addition, the result in [8], in test [9], in test [10], in test [11], in test [12] and in [13] was inactive. In addition, the result in test [14], in test [15], in test [16] and in test [17] was inactive. In addition, the AC50 in test [7] is 50.9 µM (active).

On to `COc1c2occc2cc2ccc(=O)oc12`, for which the compound was called inactive in [1], in test [2], in [3], in test [4], in [5] and in test [6]. In addition, the compound was called inactive in test [8], in test [9], in test [10], in [11], in test [12] and in [13]. The result in test [14], in test [15], in test [16], in [17], in test [18] and in [19] was inactive. The concentration at half-maximal activity (AC50) in test [7] was 27.3 µM (active).

In the case of `CC(=O)CC(=O)OC(C)(C)C`, in [20], the compound was called inactive.

For the compound `COc1ccc2ccccc2c1`, the compound was called inactive in [3], in test [4], in [5], in test [6], in test [7] and in test [8]. The compound was called inactive in test [9], in test [10], in [11], in [12], in [13] and in test [14]. For the same compound, the outcome in test [15], in test [16], in test [18] and in [19] was inactive.
